CYP2C19 act – human CYP2C19 activators, primary screen, biochemical, luminescence; Cytochrome P450 2C19 (Homo sapiens), P33261; recombinant CYP2C19, luciferin-H EGE luminescence; stronger effect = higher value; 0 = fully inhibited enzyme, 1 = untreated enzyme; activation factor at 5 µM; 96,000 tested, under 10 active; AID 1025, 2008;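 active = activation factor of at least 2 at 5 µM in the primary screen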;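 also: 0 = wells with 2.5 mM tranylcypromine and 1 = vehicle-only wells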
Target sequence (P33261 whole entry, looked up): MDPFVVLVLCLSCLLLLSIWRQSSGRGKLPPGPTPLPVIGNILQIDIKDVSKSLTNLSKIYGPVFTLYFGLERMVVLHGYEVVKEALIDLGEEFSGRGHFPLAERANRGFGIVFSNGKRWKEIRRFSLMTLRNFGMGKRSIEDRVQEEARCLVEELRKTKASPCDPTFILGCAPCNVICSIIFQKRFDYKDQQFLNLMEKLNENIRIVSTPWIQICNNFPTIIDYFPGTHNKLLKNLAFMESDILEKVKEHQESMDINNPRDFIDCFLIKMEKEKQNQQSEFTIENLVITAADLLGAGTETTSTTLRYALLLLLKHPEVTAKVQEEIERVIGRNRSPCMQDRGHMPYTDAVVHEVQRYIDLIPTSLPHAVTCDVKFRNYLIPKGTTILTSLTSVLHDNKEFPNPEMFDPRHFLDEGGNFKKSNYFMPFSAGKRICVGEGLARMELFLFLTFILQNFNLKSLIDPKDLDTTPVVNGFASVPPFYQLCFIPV
CYP2C19 inh – blockers of cytochrome P450 2C19 activity – biochemical, luminescence, ADME assay, primary screen | P33261 | CYP2C19 Supersomes, luciferin-H EGE luminescence, 30 min | inhibition, % at 5 µM | hit rate 21% among 96,000 | AID 778, 2007;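 active = CYP2C19 inhibition above a set limit at 5 µM in the primary screen, cut at about 50% in these data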;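 also: plate controls were negative control wells for no effect and 2.5 mM tranylcypromine positive control for full effect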
Cav32 inh – Cav3.2 calcium influx blockers – cell-based, Fluo-4 calcium fluorescence, FDSS, MLSMR library, primary screen. Cav3.2-expressing cells; stronger effect = lower value. AID 449739, 2010. B-score at 10 µM. hit rate 4% among 100,000;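 active = single-dose well whose peak fluorescence ratio is a statistical outlier from its plate by either plate-standardised score or position-corrected B-score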
CYP2C9 inhib – blockers of cytochrome P450 2C9 activity – biochemical, luminescence, ADME assay, primary screen; CYP2C9 Supersomes, luciferin-H conversion; hit rate 20% among 96,000; P11712; inhibition, % at 5 µM;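 active = blocking of liver enzyme CYP2C9 beyond about 50% at 5 µM, limit read from the data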
CYP2C9 activ – human CYP2C9 activators, primary screen, biochemical, luminescence; AID 1024, 2008; recombinant CYP2C9, luciferin-H conversion; stronger effect = higher value; factor 1 = untreated enzyme, 0 = blocked; Cytochrome P450 2C9 (Homo sapiens), P11712; hit rate 1.4% among 96,000; activation factor at 5 µM;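 active = activation factor of 2 or more for CYP2C9 at a 5 µM dose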;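 also: 0 = sulfaphenazole-blocked wells and 1 = vehicle-only wells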
Starred values were filed as active, the others as inactive; . = not tested or not shown. Sampled rows, rich in hits. Any-hit rate of the full collection: about 27%.

SMILES	CYP2C19 act	CYP2C19 inh	Cav32 inh	CYP2C9 inhib	CYP2C9 activ
CCOC(=O)c1ccc(NC(=O)CC2C(=O)N(c3ccc(F)cc3)C(=O)N2CCCOC)cc1 (stereo unspecified)	0.6	36.0	-0.0814	49.1	0.5
CCOc1ccccc1-c1nc(-c2cccc(Br)c2)no1	1	0.9	0.467	-73.8	1.7
CCN(CC)CCCNC(=O)c1cc(-c2ccc(Cl)c(Cl)c2)on1	1	-3.4	0.163	6.2	0.9
COc1ccccc1NC(=O)CN(C)S(=O)(=O)c1ccc(F)cc1	0.4	55.9*	0.638	-128.7	2.3*
Cc1ccc(NS(=O)(=O)c2ccc(NC(=O)c3cccs3)cc2)cc1	0.7	32.2	-0.387	51.4*	0.5
O=c1c2ccccc2nc2n1CCC2O (stereo unspecified)	.	.	-0.196	.	.
O=C(CCC1CCCC1)Nc1ccon1	0.7	25.8	0.399	11.9	0.9
C=CCNC(=S)NNC(=O)c1cccn(Cc2ccc(Cl)cc2Cl)c1=O	0.7	26.5	-2.25	68.4*	0.3
CCc1ccc2[nH]c(=O)c(CN(Cc3nnnn3C3CCCC3)C3CCCCC3)cc2c1	0.2	76.4*	-2.56	82.3*	0.2
COc1ccc2cc(CN(Cc3cccnc3)Cc3nnnn3Cc3ccccc3)c(=O)[nH]c2c1	0.1	93.1*	-1.08	89.8*	0.1
O=S(=O)(Nc1ccc2c(c1)OCCO2)c1cccc2nsnc12	0.4	59.7*	.	34.7	0.7
Cc1ccc(C)c(S(=O)(=O)N2CCN(CC(=O)N3CCc4ccccc4C3)CC2)c1	0.2	81.0*	-1.93	-242.5	3.4*
CC1CN(C(=O)C(c2ccccc2)c2ccccc2)CC(C)O1 (stereo unspecified)	0.9	9.9	-0.207	11.3	0.9
Cc1ccc(-c2nnn(CC(=O)N(c3ccccc3F)C(CC(C)C)C(=O)NCC3CCCO3)n2)cc1 (stereo unspecified)	0.8	23.9	-4.43*	45.2	0.5
CC(C)NC(=O)C1CCN(C(=O)c2cc3sccc3n2Cc2ccc(F)cc2)CC1	0.4	56.5*	-0.446	72.3*	0.3
Cc1ccccc1NC(=O)COc1nsnc1N1CCOCC1	0.4	60.2*	1.32	14.8	0.9
COC(=O)c1ccccc1NC(=O)Cn1nnc(-c2ccc(OC)cc2)n1	.	.	-0.223	.	.
CC(C)C(NC(=O)C(c1ccccc1)c1ccccc1)c1nc2ccccc2[nH]1 (stereo unspecified)	1.2	-22.6	0.557	-1.7	1
CCN(Cc1ccccc1)C(c1ccc(C)cc1)c1nnnn1C(C)(C)C (stereo unspecified)	0.7	26.6	0.0184	10.1	0.9
CN1CCN(CCCNC(=O)c2cn(C3CCCCC3)c(=O)c3c2c2ccccc2n3C)CC1	0.7	34.0	1.37	0.9	1
CCOC(=O)N1CCN(C(=O)CNS(=O)(=O)c2cccs2)CC1	1	3.5	-0.255	8.0	0.9
CCCCC(=O)Nc1ccc(C(=O)NCc2ccncc2)cc1	0.4	62.7*	0.158	69.7*	0.3
C=CCSC1=C(C#N)C(c2ccccc2C)CC(=O)N1 (stereo unspecified)	0.8	24.5	1.34	25.0	0.8
COc1ccc(OC)c(C(=O)NC(CC(N)=O)c2ccc(NCCN3CCOCC3)c([N+](=O)[O-])c2)c1 (stereo unspecified)	.	.	0.263	.	.
Nc1nonc1NC(=O)CSc1nc2ccccc2s1	0.2	79.1*	-1.21	8.4	0.9
SMILES	CYP2C19 act	CYP2C19 inh	Cav32 inh	CYP2C9 inhib	CYP2C9 activ
CCOC(=O)c1nnn(-c2nc(N3CCCC3)nc(N3CCCC3)n2)c1-c1ccccc1	0.5	51.0*	.	23.3	0.8
CN(CCCC(=O)Nc1ccncc1)S(=O)(=O)c1ccc(Cl)cc1	0	98.2*	.	98.7*	0
Cc1ccc(Cn2c(N)c(S(=O)(=O)c3cccs3)c3nc4ccccc4nc32)cc1	1	-2.1	0.0184	8.7	0.9
O=C(CN1C(=O)CCC1=O)Nc1nc(-c2ccccn2)cs1	1.1	-13.9	.	-6.0	1.1
Clc1ccc(-c2cc(CSc3cccc(Cl)c3)on2)cc1	0.2	75.4*	.	45.4	0.5
O=C(Cn1nc(C(F)(F)F)c2c1CCC2)Nc1ccccc1C(F)(F)F	.	.	-2	.	.
Nn1c(SCC(=O)N2CCN(S(=O)(=O)c3ccc(Cl)cc3)CC2)nnc1-c1cccs1	0.6	35.7	0.35	50.5*	0.5
Cc1cccc(NC(=O)COc2ccc3oc4c(c3c2)CCCC4)n1	0.5	51.3*	-2.19	85.3*	0.1
O=C(CCS(=O)(=O)c1cccc2nonc12)NCCc1ccccc1	0.5	52.9*	-0.648	2.8	1
O=C(c1cc2ccccn2n1)N1CCN(Cc2ccccc2)CC1	0	95.8*	1.24	-31.6	1.3
O=C(CN1CCOCC1)Nc1ccccc1NC(=O)C1CCN(c2ncccn2)CC1	0.7	29.2	-0.893	11.9	0.9
CCOC(=O)/C(C#N)=C\c1cc(C)n(-c2ccccc2)c1C	0.8	21.4	-0.403	21.6	0.8
CCCCCC(=O)Nc1ccc(S(=O)(=O)Nc2nccnc2OC)cc1	1.1	-8.5	0.667	-6.3	1.1
O=C(CCCn1c(=O)c2ccccc2n(Cc2ccccc2)c1=O)NCc1ccco1	0.1	90.1*	0.0306	32.7	0.7
O=C(Cn1c(CN2CCCCC2)nc2ccccc2c1=O)NCc1ccco1	0.5	54.7*	-0.144	75.0*	0.3
CCOC(=O)C1=C(C)NC(=O)NC1c1c(C)nn(-c2ccccc2)c1Cl (stereo unspecified)	0.7	30.5	3	46.1	0.5
CN1CCN(c2ccc(NC(=O)COc3ccccc3Cl)cc2)CC1	0.8	21.8	0.41	0.3	1
Cn1cccc1Cc1nnc(SCC(=O)NC2CCCCC2)n1CCc1ccccc1	0.6	44.2	-1.6	42.3	0.6
O=C(CSc1ncn[nH]1)NCc1ccccc1	0.9	9.0	0.477	-9.8	1.1
N#Cc1nc(-c2ccco2)oc1NCCCn1ccnc1	0.1	86.1*	-5.85e-06	84.1*	0.2
CN1CCN(C(=O)C2CC(c3c(F)cccc3Cl)=NO2)CC1 (stereo unspecified)	0.9	5.6	0.286	-184.9	2.8*
CCc1ccccc1N1C(=O)C2CC(C)=C(C)CC2C1=O (stereo unspecified)	0.5	47.5	0.249	51.4*	0.5
CSc1nc(NCc2ccco2)c2c3c(sc2n1)CN(C)CC3	.	.	1.32	.	.
COC(=O)c1ccc(OCCOc2ccccc2)cc1	0.3	67.2*	-0.879	54.4*	0.5
Cc1csc(NC(=O)CCCSc2nc3ccccc3s2)n1	0.1	87.5*	-2.95	52.0*	0.5
O=C(c1ccccc1NS(=O)(=O)c1ccc(Br)s1)N1CCCC1	0.3	69.4*	-1.8	8.4	0.9

Bioassay records as filed in PubChem.
